A number with no mark means an inactive call. The rule behind the calls is not given here. Non-standard residues stand in square brackets, D forms with d. Residues, ends and D or L forms follow the SMILES beside them. Groups on a side chain read outwards from the residue. *: point of attachment. X2 = CCC(C)C(N)C1=NC(C(=O)*)CS1; Orn = NCCC[CH](N)C(=O)O
Tested on: Aerobactin synthetase IucA (Klebsiella pneumoniae hvKP1)
Assay: IucA enzyme inhibition, primary screen, biochemical, Spectrum library (AID 1346200);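 note: 100% = wells without compound and 0% = wells lacking enzyme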
Conditions: malachite green pyrophosphate, A620, at 8 µM, stronger effect = lower value

SMILES	activity remaining [%]
OC[C@H]1O[C@@](CO)(O[C@@H]2O[C@H](CO)[C@@H](O)[C@H](O)[C@H]2O)[C@@H](O[C@@H]2O[C@H](CO)[C@@H](O)[C@H](O)[C@H]2O)[C@@H]1O	82.4
CC1(C)C2CC[C@]3(C)C(C(=O)C=C4[C@H]5C[C@@](C)(C(=O)O)CC[C@]5(C)CC[C@]43C)[C@@]2(C)CC[C@@H]1O (stereo partly drawn)	109
c1ccc2[nH]c(-c3cscn3)nc2c1	111
CC(=O)O[C@]1(C(C)=O)CCC2C3C=C(Cl)C4=CC(=O)[C@@H]5C[C@@H]5[C@]4(C)C3CC[C@@]21C (stereo partly drawn)	101
CC(=O)OC/C=C(\C)CC/C=C(\C)CC/C=C(\C)CC/C=C(\C)CC/C=C(\C)CC/C=C(\C)CC/C=C(\C)CC/C=C(\C)CCC=C(C)C	120
CC1=C2C(=CO[C@H](C)[C@H]2C)C(=O)C(C(=O)O)=C1O	94.3
CCCc1ncc(C[n+]2ccccc2C)c(N)n1	111
CCC(=O)c1c(O)cc(O)cc1O	116
O=C1C(=O)c2ccccc2C(O)=C1C1CCC(c2ccc(Cl)cc2)CC1 (stereo not drawn)	101
OCC(O)CN1CCN(c2ccccc2)CC1 (stereo not drawn)	107
N[C@@H](CCC(=O)N[C@@H](CS)C(=O)NCC(=O)O)C(=O)O	101
COC1CC2CCC(C)C(O)(O2)C(=O)C(=O)N2CCCCC2C(=O)OC(C(C)CC2CCC(O)C(OC)C2)CC(=O)C(C)/C=C(\C)C(O)C(OC)C(=O)C(C)CC(C)/C=C/C=C/C=C/1C (stereo not drawn)	107
C/C=C(/C)C(=O)O[C@H]1CC[C@@]2(C)[C@@H]3CC[C@H]4[C@]5(O)C[C@H](O)[C@@]6(O)[C@@H](CN7C[C@@H](C)CC[C@H]7[C@@]6(C)O)[C@]5(O)C[C@@]42OC13O	103
CC12CCC3c4ccc(OCc5ccccc5)cc4CCC3C1C[C@@H](O)[C@@H]2O (stereo partly drawn)	119
CC1=CC(=O)C2C(C)(C)CCC[C@]2(C)[C@@]1(O)CCc1ccoc1 (stereo partly drawn)	105
CCOC(=O)NNc1nncc2ccccc12	118
CCC(C)C(N)C1=NC(C(=O)NC(CC(C)C)C(=O)NC(CCC(=O)O)C(=O)NC(C(=O)NCCCCC2NC(=O)C(CC(N)=O)NC(=O)C(CC(=O)O)NC(=O)C(Cc3cnc[nH]3)NC(=O)C(Cc3ccccc3)NC(=O)C(C(C)CC)NC(=O)C(CCCN)NC2=O)C(C)CC)CS1 (stereo not drawn) (cyclo(DNK([Ile-Glu-Leu-X2])[Orn]IFH); configuration not given here)	123

SMILES	activity remaining [%]
COc1ccc(CCN2CCC(Nc3nc4ccccc4n3Cc3ccc(F)cc3)CC2)cc1	124
NC(Cc1cc(I)c(Oc2ccc(O)c(I)c2)c(I)c1)C(=O)O (stereo not drawn)	97.1
CON	103
CC(=O)Oc1cc2c(c(C)c1OC(C)=O)CC1OC13[C@@]2(C)CC[C@@]1(C)C2C[C@](C)(C(=O)O)CC[C@]2(C)CC[C@]31C (stereo partly drawn)	101
CC1(C)C(=O)C=C[C@@]2(C)C1CC(=O)[C@]1(C)C2CC[C@@]2(C)[C@H](c3ccoc3)OC(=O)[C@H]3O[C@]321 (stereo partly drawn)	116
CC1(C)O[C@H]2CC(=O)OC[C@]23[C@H]2CC[C@@]4(C)[C@H](c5ccoc5)OC(=O)[C@H]5O[C@]54[C@]2(C)C(=O)C[C@@H]13	112
CC(C)C1=CC2=CCC3[C@](C)(CCC[C@]3(C)C(=O)O)C2CC1 (stereo partly drawn)	94.8
Nc1ncnc2c1ncn2C1C[C@H](O)[C@@H](CO)O1 (stereo partly drawn)	125
O=C(Nc1ccccc1)Nc1ccccc1	103
CCC(CCC(C)C1CCC2C3CC=C4C[C@@H](OC(C)=O)CC[C@]4(C)C3CC[C@]12C)C(C)C (stereo partly drawn)	114
Cn1c([N+](=O)[O-])cnc1COC(N)=O	104
COc1ccc2c(c1)OC/C(=C/c1ccc(OC)c(OC)c1)C2=O	123
Nc1ccc(S(=O)(=O)Nc2cnc3ccccc3n2)cc1	123
O=C(CCCN1CCN(c2ccccn2)CC1)c1ccc(F)cc1	124
CC(=O)O[C@@](C)(CCC=C(C)C)C1CC=C(C)CC1 (stereo partly drawn)	91.6
O=C(/C=C/c1ccc(O)c(O)c1)OC(Cc1ccc(O)c(O)c1)C(=O)O (stereo not drawn)	116
